In PubChem BioAssay AID376 (PDSP, 2006):
Hit rate of the full screen: of about 2,000 compounds, about 250 (12%) were called active. Cut-off read from the data, not from the text of the source: active = hERG blockade below about -20% or above about 20%; inactive = in between. Shown is part of a subset that was picked to be rich in actives.

Target: Voltage-gated inwardly rectifying potassium channel KCNH2 (Homo sapiens) (UniProt Q12809)
Assay: modulators of KCNH2 ion channel function, cellular (AID 376);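 note: 0% = buffer alone and 100% = reference blocker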
Conditions: hERG-expressing cells, channel activity single-concentration screen; concentration not given here

Sequence of Voltage-gated inwardly rectifying potassium channel KCNH2 (Homo sapiens) (Q12809 whole entry, looked up): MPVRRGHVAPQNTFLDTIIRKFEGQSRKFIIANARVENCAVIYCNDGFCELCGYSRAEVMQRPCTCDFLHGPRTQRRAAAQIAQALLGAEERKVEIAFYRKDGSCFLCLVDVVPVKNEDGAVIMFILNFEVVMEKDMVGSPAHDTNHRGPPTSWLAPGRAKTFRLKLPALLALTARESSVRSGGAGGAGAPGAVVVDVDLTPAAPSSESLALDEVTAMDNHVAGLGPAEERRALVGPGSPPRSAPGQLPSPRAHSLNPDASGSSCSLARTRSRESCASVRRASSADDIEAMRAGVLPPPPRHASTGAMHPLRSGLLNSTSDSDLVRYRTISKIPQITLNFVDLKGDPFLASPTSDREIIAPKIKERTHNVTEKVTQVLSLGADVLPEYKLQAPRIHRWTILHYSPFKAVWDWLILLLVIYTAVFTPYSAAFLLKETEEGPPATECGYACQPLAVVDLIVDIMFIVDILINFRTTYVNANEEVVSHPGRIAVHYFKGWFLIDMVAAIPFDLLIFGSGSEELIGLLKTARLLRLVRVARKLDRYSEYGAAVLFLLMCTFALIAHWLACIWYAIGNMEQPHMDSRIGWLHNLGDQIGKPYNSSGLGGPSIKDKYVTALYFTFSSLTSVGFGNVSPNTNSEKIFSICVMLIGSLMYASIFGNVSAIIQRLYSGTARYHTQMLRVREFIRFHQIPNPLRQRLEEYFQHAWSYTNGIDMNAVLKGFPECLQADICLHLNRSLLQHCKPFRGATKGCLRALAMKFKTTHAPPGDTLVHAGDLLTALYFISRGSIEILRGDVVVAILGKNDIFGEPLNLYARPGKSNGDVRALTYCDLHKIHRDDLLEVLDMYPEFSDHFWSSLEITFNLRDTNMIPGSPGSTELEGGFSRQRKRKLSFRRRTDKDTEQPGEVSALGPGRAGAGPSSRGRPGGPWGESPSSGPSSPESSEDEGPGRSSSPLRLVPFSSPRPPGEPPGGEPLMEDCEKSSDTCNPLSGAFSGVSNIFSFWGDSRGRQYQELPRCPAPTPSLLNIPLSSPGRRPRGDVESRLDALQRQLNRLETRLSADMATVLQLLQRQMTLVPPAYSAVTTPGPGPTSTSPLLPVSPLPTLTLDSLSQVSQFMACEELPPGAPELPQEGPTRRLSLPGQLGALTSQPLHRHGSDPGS

Structure (SMILES)	hERG blockade
[N-]=[N+]=CC(=O)CCC(N)C(=O)O (centres undefined)	2.68% (inactive)
O=C(O)C(O)(c1ccc(-c2ccccc2)cc1)c1ccc(-c2ccccc2)cc1	33.6% (active)
Cc1ccc(S(=O)(=O)OC2CN3CCC2CC3)cc1 (centres undefined)	2.18% (inactive)
NC(Cc1c[nH]c2cc([N+](=O)[O-])ccc12)C(=O)O (centres undefined)	-0.372% (inactive)
CC(C)c1ccc(C(O)(C(=O)O)c2ccc(C(C)C)cc2)cc1	7.38% (inactive)
CC1(C)CCC(C)(C)c2c1ccc(O)c2Cc1c(O)ccc2c1C(C)(C)CCC2(C)C	-7.52% (inactive)
NC(CP(=O)(O)O)C(=O)O (centres undefined)	0.269% (inactive)
Nc1ccc(S(=O)(=O)c2ccc(NCN3C(=O)NC(=O)C(=O)C3=O)cc2)cc1	20% (inactive)
NC(CCP(=O)(O)O)C(=O)O (centres undefined)	5.51% (inactive)
C[n+]1c(C=Cc2ccc(O)c3ncccc23)[se]c2ccccc21	24% (active)
O=[As](O)(O)c1ccc(Cc2ccc([As](=O)(O)O)cc2)cc1	-1.48% (inactive)
O=C(O)CC1OCC=C2CN3CCC45c6ccccc6NC4C1C2CC35 (centres undefined)	-7.07% (inactive)
CC1C(C)N1CC(O)Cn1ccnc1[N+](=O)[O-] (centres undefined)	8.14% (inactive)
CC(O)CN(CCN(CC(C)O)CC(C)O)CC(C)O.O=[N+]([O-])[O-].[Cu+2] (centres undefined)	13.4% (inactive)
CC(CN(C)C)C(C#N)(c1ccccc1)c1ccccc1 (centres undefined)	3.3% (inactive)
COC(=O)C1C(=O)C(C(=O)OC)C2CCC1N2C (centres undefined)	-6.77% (inactive)
CC12CCC(O)CC1CCC1C2CCC2(C)C(C(=O)CC(O)C(F)(F)F)CCC12 (centres undefined)	-1.73% (inactive)
Oc1ccc(C(O)C2CCCCN2)cc1O (centres undefined)	1.5% (inactive)
CCC1(O)C(=O)OCc2c1cc1n(c2=O)Cc2cc3c(NC(=O)CN)cccc3nc2-1 (centres undefined)	7.93% (inactive)
CC(=O)OC1CC2(C)C(=CC1C1SCCS1)CCC1C2CCC2(C)C(OC(C)=O)CCC12 (centres undefined)	4.12% (inactive)
O=C(O)CC1OCC=C2CN3CCC45C6=CC(=O)C(=O)C([N+](=O)[O-])=C6NC4C1C2CC35 (centres undefined)	13.9% (inactive)
CC(Br)CN(CC(C)Br)c1ccc2c(c1)Cc1ccccc1-2 (centres undefined)	3.41% (inactive)
NC1(P(=O)(O)O)CCCCC1	-4.89% (inactive)
CCC1=C(CC2NCCc3cc(OC)c(OC)cc32)CC2c3ccccc3CCN2C1 (centres undefined)	46% (active)
Cc1ccc(C2(c3ccc(C)c(O)c3C)CCN(C)CC2)c(C)c1O	21.1% (active)

Structure (SMILES)	hERG blockade
Cc1ncc([N+](=O)[O-])n1CCN=[N+]=[N-]	-3.49% (inactive)
O=C(O)CC1NCc2cc3ccccc3nc21 (centres undefined)	-11.4% (inactive)
CC(C)=CC1C(C(=O)OCc2cc3c(cc2Cl)OCO3)C1(C)C (centres undefined)	1.35% (inactive)
O=[As](O)(O)c1ccc(NCc2ccccc2)cc1	-4.95% (inactive)
CCC1(CCSC(=N)N)C(=O)NC(=O)NC1=O	-24.7% (active)
Nc1c(C(=O)Nc2ccc([As](=O)(O)O)cc2)cnc2nnnn12	6.38% (inactive)
COc1cccc2c1C(=O)c1c(O)c3c(c(O)c1C2=O)CC(O)(C(C)=NO)CC3OC1CC(N)C(O)C(C)O1 (centres undefined)	36.3% (active)
CC1(C)CC(=N[N-]C(N)=[SH+])CC(C)(C)N1.CC1(C)CC(=N[N-]C(N)=[SH+])CC(C)(C)N1.[Ni]	-0.871% (inactive)
NCCc1ccc(S(=O)(=O)O)cc1[N+](=O)[O-]	2.55% (inactive)
Nc1nnnn1CCO	-1.1% (inactive)
O=C(O)Cc1ccc([N+](=O)[O-])cc1[N+](=O)[O-]	-15.6% (inactive)
c1ccc(C[N+]23CN4CN(CN(C4)C2)C3)cc1	-14.9% (inactive)
CCCOC(=O)C1C2CCC(O2)C1C(=O)O (centres undefined)	8.66% (inactive)
NC(CCl)=NC1CN2CCC1CC2 (centres undefined)	-4.96% (inactive)
O=[As](O)(O)c1ccc2nc3cc([As](=O)(O)O)ccc3nc2c1	6.6% (inactive)
COc1cc(O)c2c(O)c3c(c4c2c1C1(C4)C(C)=CCCC1(C)C)C(O)C1(O)CC(=O)C(C(N)=O)=C(O)C1(O)C3=O (centres undefined)	24.7% (active)
CC1=NN(c2ccc(S(=O)(=O)O)cc2C)C(=[OH+])C1N=Nc1cc(S(=O)(=O)[O-])ccc1C(=O)O.[Cr].[OH-] (centres undefined)	-5.52% (inactive)
c1cncc(CNCCN2CCNCC2)c1	-8.8% (inactive)
O=P(O)(OP(=O)(O)c1ccccc1)c1ccccc1 (tested in a mixture with another compound)	-3.18% (inactive)
CC(C)CC(=O)CC(O)C(Cl)(Cl)Cl (centres undefined)	-17% (inactive)
O=C(O)CSCC(=O)O	-1.83% (inactive)
CS(=O)(=O)OC1CN2CCC1CC2 (centres undefined)	-24.5% (active)
CCC1C2Cc3ccc(O)cc3C1(CC)CCN2C (centres undefined)	1.71% (inactive)
CN(C)CCC(C#N)(c1ccccc1)c1ccccc1	6.53% (inactive)
